# Measurements taken from PubChem BioAssay (EPA / NIEHS).
# Values joined by “and” are separate entries in the source; they are usually repeats but may differ in a detail not shown here. Identical values can stand only once. Records with an inconclusive call do not appear. A structure can be active in one record and inactive in another. Active and inactive are the calls of the source. The calls were made as follows: active = hit-call score of the fitted dose curve at least 0.9, where 1 is the maximum; inconclusive = response in the unintended direction; inactive = score below 0.9.
# Target: Estrogen receptor beta (Homo sapiens) (UniProt Q92731)
# Sequence (Q92731 whole entry, looked up): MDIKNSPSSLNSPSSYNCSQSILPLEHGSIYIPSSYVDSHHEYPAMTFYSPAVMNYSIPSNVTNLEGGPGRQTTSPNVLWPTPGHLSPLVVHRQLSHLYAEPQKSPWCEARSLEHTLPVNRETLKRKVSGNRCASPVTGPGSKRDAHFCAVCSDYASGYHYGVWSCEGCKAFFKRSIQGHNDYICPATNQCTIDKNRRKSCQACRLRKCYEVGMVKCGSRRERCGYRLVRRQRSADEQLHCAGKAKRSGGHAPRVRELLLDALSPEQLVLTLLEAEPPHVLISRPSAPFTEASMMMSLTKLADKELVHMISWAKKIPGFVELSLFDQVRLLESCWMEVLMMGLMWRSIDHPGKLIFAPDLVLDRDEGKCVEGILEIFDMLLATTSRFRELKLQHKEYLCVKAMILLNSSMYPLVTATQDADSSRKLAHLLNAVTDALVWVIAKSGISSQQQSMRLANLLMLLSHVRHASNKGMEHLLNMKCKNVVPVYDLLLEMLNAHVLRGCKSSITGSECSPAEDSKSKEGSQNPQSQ
# Experiment: OT_ER_ERbERb_0480: Odyssey Thera (OT) 8-hour HEK293T Protein-Complementation Assay for Estrogen Receptor-beta/-beta Homodimer (AID 2283357)
# Experimental: OT_ER_ERbERb_0480 is a cell-based assay that uses HEK293T, a human kidney cell line, with measurements taken at 8 hours after chemical dosing in a 384-well plate.OT_ER_ERbERb_0480 is one of one assay component(s) measured or calculated from the OT_ER_ERbERb_0480 assay. It is designed to make measurements of protein fragment complementation, a form of binding reporter, as detected with fluorescence intensity signals by Protein-fragment Complementation technology.Data from the assay component OT_ER_ERbERb_0480 was analyzed into 1 assay endpoint. This assay endpoint, OT_ER_ERbERb_0480, was analyzed in the positive analysis fitting direction relative to DMSO as the negative control and baseline of activity. Using a type of binding reporter, measures of receptor for gain-of-signal activity can be used to understand the binding at the pathway-level as they relate to the gene ESR2. Furthermore, this assay endpoint can be referred to as a primary readout, because the performed assay has only produced 1 assay endpoint. To generalize the intended target to other relatable targets, this assay endpoint is annotated to the nuclear receptor intended target family, where the subfamily is steroidal.
# Protein-fragment complementation assay, or PCA, is a method for the identification and quantification of protein-protein interactions. In the PCA, the proteins of interest ("bait" and "prey") are each covalently linked to fragments of a third protein (e.g. DHFR, which acts as a "reporter"). Interaction between the bait and the prey proteins brings the fragments of the reporter protein in close proximity to allow them to form a functional reporter protein whose activity can be measured. The OT ER beta / ER beta assay is a homodimer PCA of the ligand binding domain (LBD; amino acids 310-547) of human ER beta stably expressed in HEK293T cells. […] Cells are fixed in 4 percent formaldehyde and stained with Draq5 (BioStatus) to identify cells prior to signal detection. Fluorescent signal in the basal state of the assay is very low and is primarily punctuate and cytoplasmic. Modulation of this assay is quantified as an increase in mean fluorescence intensity in the nucleus (for agonists) or in the nucleus and cytoplasm (antagonists) relative to vehicle controls, and can be quantified on a high content imaging device or a laser scanning cytometer. The latter instrument is favored for this assay because of the rapid mode of data acquisition, the ability to acquire data from the entire cell population in a well (as opposed to a fraction of the well on the high content devices) and the larger dynamic range typically achieved with this instrument. To assess sensitivity of the ER beta/ER beta LBD assay to ligand, cells were treated with the ER agonist 17- beta-estradiol (E2) in 10-point concentration- response format for 8 hours and monitored response on a laser scanning plate cytometer (Acumen eX3; TTP Lab Tech).
SMILES,AC50,outcome
CCCCCCCCCc1ccc(O)cc1,12.7 µM (active) and 12.4 µM (active),–
OCC(O)CO,–,inactive
Cc1cccc(C)c1N,–,inactive
C=CC(=O)NCNC(=O)C=C,–,inactive
COc1ccc(O)c(C(C)(C)C)c1,31.8 µM (active),–
CCC(=O)O[C@H]1CC[C@H]2[C@@H]3CCC4=CC(=O)CC[C@]4(C)[C@H]3CC[C@]12C,12.2 µM (active) and 4.06 µM (active) and 12.3 µM (active),inactive
CCNc1nc(NC(C)C)nc(SC)n1,–,inactive
CC(C)(O)C(=O)Nc1ccc([N+](=O)[O-])c(C(F)(F)F)c1,–,inactive
O=C(N[C@H]1CN2CCC1CC2)c1cc2ccoc2cn1,–,inactive
CCC(C)(CC)c1cc(NC(=O)c2c(OC)cccc2OC)on1,–,inactive
CN(C)CCO,–,inactive
ClC1=C(Cl)[C@]2(Cl)[C@@H]3[C@@H](Cl)[C@H]4O[C@H]4[C@@H]3C1(Cl)C2(Cl)Cl,13.8 µM (active),–
CCCN(CCC)N=O,–,inactive
Nn1cnnc1,–,inactive
c1ccc(-c2ccccc2)cc1,–,inactive
O=C(O)C(F)(F)C(F)(F)C(F)(F)C(F)(F)C(F)(F)C(F)(F)C(F)(F)C(F)(F)F,–,inactive
CCOC(=O)C(O)(c1ccc(Cl)cc1)c1ccc(Cl)cc1,–,inactive
Cc1ccccc1O,–,inactive

SMILES,AC50,outcome
CC(C)C(=O)OCC(C)(C)C(OC(=O)C(C)C)C(C)C (configuration not stated),–,inactive
Nc1ccc(-c2ccc(N)cc2)cc1,–,inactive
O=S(=O)(O)C(F)(F)C(F)(F)C(F)(F)C(F)(F)F,–,inactive
C[C@]12CCC(=O)C=C1CC[C@@H]1[C@@H]2CC[C@]2(C)C(=O)CC[C@@H]12,–,inactive
CC#Cc1cc(C)nc(Nc2ccccc2)n1,–,inactive
Cc1ccc(O)c(C)c1,–,inactive
Oc1ccc(Cl)cc1Cl,50 µM (active),–
Clc1ccc(C(c2ccccc2Cl)C(Cl)(Cl)Cl)cc1 (configuration not stated),2.09 µM (active) and 3.59 µM (active) and 1.83 µM (active),–
CO/C=C(/C(=O)OC)c1ccccc1COc1cccc(C(F)(F)F)n1,–,inactive
CC(C)(c1ccccc1)c1ccc(O)cc1,1.8 µM (active) and 1.91 µM (active) and 2.14 µM (active),–
CCCCCCCCOC(=O)c1ccccc1C(=O)OCCCCCCCC,–,inactive
Cc1cc(O)ccc1Cl,47 µM (active),–
CCC(C)c1cc([N+](=O)[O-])cc([N+](=O)[O-])c1O (configuration not stated),–,inactive
NS(=O)(=O)C(F)(F)C(F)(F)C(F)(F)C(F)(F)C(F)(F)C(F)(F)C(F)(F)C(F)(F)F,86.7 µM (active),–
O=C(O)C(F)(F)C(F)(F)C(F)(F)C(F)(F)C(F)(F)F,–,inactive
O=C(NC(=O)c1c(F)cccc1F)Nc1cc(Cl)c(OC(F)(F)C(F)F)c(Cl)c1,–,inactive
C1CC2OC2CC1C1CO1 (configuration not stated),–,inactive
CN(C)c1nc(=O)n(C2CCCCC2)c(=O)n1C,–,inactive
